# PubChem BioAssay (Tox21)
# Unmarked numbers belong to inactive results. A call without a number means that no potency is given here. The source made the active and inactive calls. Unless noted, calls come from the whole dose curve; as a rule, active = well fitted curve in the direction sought with a large enough effect in the repeat runs; inconclusive = weak or mixed curves; inactive = flat fitted curve, though single readings scatter.
# What was measured:
# [1] = qHTS assay to test for compound auto fluorescence at 535 nm (green) in HEK293 cells (AID 720680)
# [2] = qHTS assay to test for compound auto fluorescence at 460 nm (blue) in HEK293 cell free culture (AID 720681)
# Summary of the method: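 Blue fluorescence (Ex 405/Em 460 nm, triamterene-equivalent) was read immediately after pin transfer of compound or DMSO into medium (DMEM, 10% FBS) without cells.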
# [3] = qHTS assay to test for compound auto fluorescence at 535 nm (green) in HEK293 cell free culture (AID 720682)
# Summary of the method: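 Intrinsic compound fluorescence is measured in culture medium containing 10% FBS, with excitation at 485 nm and detection at 535 nm, referenced to fluorescein.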
# [4] = qHTS assay to test for compound auto fluorescence at 590 nm (red) in HEK293 cell free culture (AID 720683)
# Summary of the method: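 Red-channel autofluorescence of compounds in culture medium (DMEM, 10% FBS), no cells, measured at 540/590 nm. Rose Bengal sodium is the reference fluorophore for equivalence.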
# [5] = qHTS assay to test for compound auto fluorescence at 590 nm (red) in HepG2 cell free culture (AID 720684)
# Summary of the method: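 Cell-free; medium MEM + 10% FBS; compound or DMSO added by pintool; read Ex 540/Em 590 nm; Rose Bengal sodium as red reference fluorophore.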
# [6] = qHTS assay to test for compound auto fluorescence at 460 nm (blue) in HepG2 cell free culture (AID 720685)
# Summary of the method: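 Cell-free plates of MEM plus 10% FBS received 23 nL compound or DMSO vehicle; blue-channel (405/460 nm) intensity scored against triamterene as reference fluorophore.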
# [7] = qHTS assay to test for compound auto fluorescence at 535 nm (green) in HepG2 cell free culture (AID 720686)
# [8] = qHTS assay to test for compound auto fluorescence at 460 nm (blue) in HepG2 cells (AID 720687)
# Summary of the method: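 Blue-channel autofluorescence (Ex/Em 405/460 nm, triamterene-equivalent) was measured after 1 hr compound exposure at 37 C, 5% CO2. Cells were HepG2, plated overnight at 37 C in MEM plus 10% FBS.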
# [9] = molecular target: Glucocorticoid receptor (Homo sapiens) (UniProt P04150); test: qHTS assay to identify small molecule agonists of the glucocorticoid receptor (GR) signaling pathway (AID 720691; active = well fitted activation curve with a large enough effect in the signal ratio in the repeat runs, not every such curve was filed as active; inconclusive = weak or mixed curves, or effect the other way; inactive = no such curve, though single readings can be large or run the other way; the % refers to the signal ratio; note: potency is the fitted concentration of half-maximal effect); conditions: GR-bla HeLa, beta-lactamase reporter ratio, 18 h; activation: at 62.4 µM (top of the series)
# Summary of the method: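 Compounds in DMSO, alongside positive controls, were added to GR-bla HeLa reporter cells and incubated 18 h at 37 C; GRE-driven beta-lactamase was detected by fluorescence after 2 h with FRET substrate at room temperature.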
# [10] = molecular target: Glucocorticoid receptor (Homo sapiens) (UniProt P04150); test: qHTS assay to identify small molecule antagonists of the glucocorticoid receptor (GR) signaling pathway (AID 720692; active = well fitted inhibition curve with a large enough effect in the signal ratio in the repeat runs, not every such curve was filed as active; inconclusive = weak or mixed curves, or effect the other way; inactive = no such curve, though single readings can be large or run the other way; the % refers to the signal ratio)
# Summary of the method: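 In a 1536-well cell format, compounds were added 4 h after seeding GR-bla HeLa cells, together with dexamethasone at 5 nM final; reporter activity was measured by FRET-substrate fluorescence following 18 h at 37 C.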
# Sequence of Glucocorticoid receptor (Homo sapiens) (P04150 whole entry, looked up): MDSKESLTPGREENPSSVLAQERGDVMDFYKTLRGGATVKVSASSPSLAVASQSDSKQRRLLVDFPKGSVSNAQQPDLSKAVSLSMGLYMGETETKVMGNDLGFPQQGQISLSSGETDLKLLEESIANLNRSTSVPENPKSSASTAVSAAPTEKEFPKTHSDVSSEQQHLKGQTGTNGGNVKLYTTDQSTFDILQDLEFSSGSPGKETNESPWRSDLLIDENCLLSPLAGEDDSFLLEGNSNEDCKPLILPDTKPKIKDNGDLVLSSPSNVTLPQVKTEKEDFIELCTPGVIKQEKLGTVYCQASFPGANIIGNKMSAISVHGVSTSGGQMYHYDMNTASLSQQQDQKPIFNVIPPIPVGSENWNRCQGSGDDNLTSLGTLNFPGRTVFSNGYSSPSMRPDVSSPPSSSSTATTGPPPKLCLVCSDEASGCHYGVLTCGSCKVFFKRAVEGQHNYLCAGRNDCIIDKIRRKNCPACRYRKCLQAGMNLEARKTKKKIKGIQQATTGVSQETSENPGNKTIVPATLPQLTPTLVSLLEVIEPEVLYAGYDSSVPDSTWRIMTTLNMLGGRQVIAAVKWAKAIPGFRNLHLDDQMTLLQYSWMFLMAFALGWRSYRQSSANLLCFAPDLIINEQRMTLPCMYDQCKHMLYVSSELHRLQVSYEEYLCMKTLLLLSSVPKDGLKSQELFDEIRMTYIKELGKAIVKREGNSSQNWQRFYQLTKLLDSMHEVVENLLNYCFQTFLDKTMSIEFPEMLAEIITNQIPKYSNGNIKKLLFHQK
SMILES,outcome [1],Potency [2],outcome [3],outcome [4],outcome [5],Potency [6],Potency [7],Potency [8],Potency [9],Potency [10]
C=N[C@@H](C(=O)N[C@@H]1C(=O)N2[C@@H]1SC(C)(C)[C@@H]2C(=O)O)c1ccccc1,inactive,inactive,inactive,inactive,inactive,inactive,–,–,–,–
CCOC(=O)Cc1ccc(-c2ccccc2)cc1,inactive,inactive,inactive,inactive,inactive,inactive,inactive,inactive,–,–
CCOc1ccc([N+](=O)[O-])cc1,inactive,inactive,inactive,inactive,inactive,inactive,inactive,inactive,–,–
C[S+](CC[C@H](N)C(=O)O)C[C@H]1O[C@@H](n2cnc3c(N)ncnc32)[C@H](O)[C@@H]1O (some centres undefined),inactive,inactive,inactive,inactive,inactive,inactive,inactive,inactive,–,–
CCC(C)(C)c1ccc(CC(C)CN2C[C@@H](C)O[C@@H](C)C2)cc1 (some centres undefined),inactive,inactive,inactive,inactive,inactive,inactive,inactive,inactive,–,–
CC1(C)C[C@@H]1C(=O)N/C(=C\CCCCSC[C@H](N)C(=O)O)C(=O)O,inactive,inactive,inactive,inactive,inactive,inactive,inactive,inactive,–,–
CN1CCN(CCCN2c3ccccc3Sc3ccc(C(F)(F)F)cc32)CC1,inactive,inactive,inactive,inactive,inactive,inactive,inactive,inactive,–,–
CC1=C(/C=C/C(C)=C/C=C/C(C)=C\C(=O)O)C(C)(C)CCC1,inactive,inactive,inactive,inactive,inactive,inactive,inactive,inactive,–,–
N#Cc1c(N(CC(=O)O)CC(=O)O)sc(C(=O)O)c1CC(=O)O,inactive,inactive,inactive,inactive,inactive,inactive,inactive,inactive,–,–
CCCCCCCC1CCC(=O)O1 (centres undefined),inactive,inactive,inactive,inactive,inactive,inactive,inactive,inactive,–,–
CCCCC[C@H](O)/C=C/[C@@H]1[C@@H](C/C=C\CCCC(=O)O)[C@@H](O)C[C@H]1O,inactive,inactive,inactive,inactive,inactive,inactive,inactive,inactive,–,–
CCN1\C(=C/C=C/C=C/c2sc3ccccc3[n+]2CC)Sc2ccccc21,inactive,inactive,inactive,inactive,inactive,inactive,inactive,inactive,–,–
C=CC[N+]1([C@H]2C[C@H]3[C@@H]4CC[C@H]5C[C@H](O)[C@@H](N6CCOCC6)C[C@]5(C)[C@H]4CC[C@]3(C)[C@H]2OC(C)=O)CCCC1,inactive,inactive,inactive,inactive,inactive,inactive,inactive,inactive,inactive,–
CC(=O)OCC(=O)[C@@]1(O)CC[C@H]2[C@@H]3CCC4=CC(=O)CC[C@]4(C)C3=CC[C@@]21C,inactive,inactive,inactive,inactive,inactive,inactive,inactive,inactive,inactive,–
C[N+]1(CCCCC[N+]2(C)CCCC2)CCCC1,inactive,inactive,inactive,inactive,inactive,inactive,inactive,inactive,inactive,inactive
CC[C@@H](C(=O)[C@@H](C)[C@@H](O)[C@H](C)CCc1ccc(C)c(O)c1C(=O)O)[C@H]1O[C@](CC)([C@H]2CC[C@](O)(CC)[C@H](C)O2)C[C@@H]1C,inactive,inactive,inactive,inactive,inactive,inactive,inactive,inactive,16.9 µM [inconclusive] (active),–
COc1ccc(/C=C/C(=O)Nc2ccccc2C(=O)O)cc1OC,inactive,inactive,inactive,inactive,inactive,inactive,inactive,inactive,inactive,–
Cc1cc(=O)c(C(=O)N[C@@H](C(=O)N[C@@H]2C(=O)N3C(C(=O)O)=C(CSc4nnnn4C)CS[C@H]23)c2ccc(O)cc2)c[nH]1,inactive,inactive,inactive,inactive,inactive,inactive,inactive,inactive,inactive,inactive
CC1=C(/C=C/C(C)=C/C=C/C(C)=C/C=C/C=C(C)/C=C/C=C(C)/C=C/C2=C(C)CCCC2(C)C)C(C)(C)CCC1,inactive,inactive,inactive,inactive,inactive,inactive,inactive,inactive,inactive,inactive
CCCCCCCCCCCCCCCCCCOCC(COP(=O)([O-])OCC[N+](C)(C)C)OC (centres undefined),inactive,inactive,inactive,inactive,inactive,inactive,inactive,inactive,inactive,–
CC[N+](CC)(CC)CCC(O)(c1ccccc1)C1CCCCC1 (centres undefined),inactive,inactive,inactive,inactive,inactive,inactive,inactive,inactive,inactive,inactive
COc1c(O)cc2c(c1O)[C@@H]1O[C@H](CO)[C@@H](O)[C@H](O)[C@H]1OC2=O,inactive,inactive,inactive,inactive,inactive,inactive,inactive,inactive,inactive,inactive
